Assay outcomes deposited in PubChem by National Center for Advancing Translational Sciences (NCATS).
FUS suppressor – qHTS for Suppressors of FUS Proteinopathy: Primary screen using FUS-linked yeast assay. actives 0.24% (n = 390,000). AID 1347120, 2019. Potency, µM (highest dose often 76.6 µM), usual class: activators. S. cerevisiae FUS-expressing, growth rescue, OD600, 24 h;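 also: plate controls were DMSO vehicle for no effect and reference control for full effect; nearly all actives have a fitted effect of over 55% in size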
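Toxicity suppression screen in FUS-yeast. Cells induced with 2% galactose, starting OD 0.005, treated 24hr at 30C with compounds at multiple final concentrations; growth by OD600.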
Abeta rescue – qHTS for compounds that reverse cellular toxicity of Amyloid beta (A-beta) peptide in yeast: Primary Screen | yeast expressing A-beta42, growth rescue, OD600, 48 h; response scale: 0% DMSO, 100% iron-clioquinol control | Potency, µM (highest dose often 46.1 µM), most hits filed as activators | actives 0.063% (n = 410,000) | AID 1347071, 2019; also: nearly all actives have a fitted effect of over 55% in size
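Growth rescue measured by 600 nm absorbance after 48 h yeast culture at 30 C with compound. Values normalized between DMSO and an equimolar ferric chloride plus clioquinol control.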
TDP-43 yeast inh – qHTS of TDP-43 Inhibitors | TDP-43 expressing yeast growth rescue, BacTiter-Glo, 24 h | Potency, µM (series often up to 46.1 µM), for inactives: at the top dose growth rescue (activation), most hits filed as activators | actives 1.8% (n = 410,000); also: % of control where 0% means no effect; nearly all actives have a fitted effect of over 50% in size
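In this qHTS, compounds that restore growth of yeast expressing TDP-43 appear as activators. Cells (OD600=0.02, galactose medium, raffinose-pregrown) are incubated with compound 24 hr at 30 deg C and growth is quantified by BacTiter-Glo.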
aSyn yeast inh – qHTS of alpha-syn Inhibitors; Potency, µM (highest dose often 46.1 µM), for inactives: at the highest dose growth rescue (activation), actives largely listed as activators; Yeast expressing alpha-synuclein, growth rescue, BacTiter-Glo, 24 h; actives 0.14% (n = 370,000); also: % of control where 0% means no effect; nearly all actives have a fitted effect of over 65% in size
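Galactose-induced alpha-syn yeast (OD600=0.02, raffinose-pregrown) + pinned cpd, 24 hr, 30 deg C; growth by BacTiter-Glo luminescence. Growth restoration scores as activation.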
* = called active by the depositor; [ ] = remark or other dose. An excerpt weighted towards active compounds, which were near 2.1% of everything screened. Calls follow the shape of the dose curve; as a rule, active = well fitted curve in the direction sought with a large enough effect; inconclusive = small, poorly fitted or top-dose-only effect, or another doubt; inactive = no such curve, though single readings can be large; an effect the other way counts as inactive or inconclusive. Potency is read from the fitted curve at half-maximal effect.

Screening CCCCN(C)C(=O)c1cc2cc3cc(OC)ccc3nc2o1 returned FUS suppressor inactive, Abeta rescue inactive, TDP-43 yeast inh inconclusive and aSyn yeast inh 4%.
Nn1c(SCC(=O)Nc2ccc(S(=O)(=O)Nc3nccs3)cc2)nnc1-c1ccco1 was read as FUS suppressor inactive.
`COc1cccc(C(O)c2nc(-c3cc(F)cc(F)c3)cs2)c1` (stereo not given) gave FUS suppressor inactive, Abeta rescue inconclusive, TDP-43 yeast inh 16µM* and aSyn yeast inh inconclusive.
For Cc1cccc(CNC(=O)c2cccc(NC(=O)N3CCSc4ncccc43)c2)c1 the results were FUS suppressor inactive, Abeta rescue inactive and TDP-43 yeast inh 2%.
`COc1cc(C(=O)NNC(=O)c2nn(C)c(=O)c3ccccc23)cc(OC)c1OC` gave FUS suppressor inactive, Abeta rescue inactive, TDP-43 yeast inh 3.2µM* and aSyn yeast inh -6%.
C[C@H]1C2CC(OC(=O)NCCCc3ccccc3)C(C2)[C@H]2CCCCN21 (stereo not given in full) was read as FUS suppressor inactive.
COC(=O)C[C@H]1CC[C@H]2[C@H](COc3ccc(NC(=O)C4CCOCC4)cc3C(=O)N2C)O1 was read as FUS suppressor inactive.
For CC(C)[C@H]1COCCS(=O)(=O)N1Cc1cccc(Cl)c1 the results were FUS suppressor inactive, Abeta rescue inactive, TDP-43 yeast inh 35µM* and aSyn yeast inh 9%.
Screening COc1ccc(Cn2cc(CN3[C@@H](CC(C)C)COc4cccc(F)c4S3(=O)=O)nn2)cc1 returned FUS suppressor inactive.
`Cc1ccccc1S(=O)(=O)Cc1ccc(C(=O)NCc2ccccc2Cl)o1` gave FUS suppressor inactive, Abeta rescue inactive and TDP-43 yeast inh 0%.
`O=C(Nc1cccnc1)c1ccc([N+](=O)[O-])s1` gave FUS suppressor inactive, Abeta rescue inactive, TDP-43 yeast inh 13µM* and aSyn yeast inh -6%.
Screening NC(=Nc1cccc(F)c1)NC(=O)OCc1ccccc1 returned FUS suppressor inactive.
Screening O=S1OC(c2ccccc2)c2cc(Cl)ccc21 (stereo not given) returned FUS suppressor inactive, Abeta rescue inactive, TDP-43 yeast inh 13µM* and aSyn yeast inh -16%.
For O=C(c1cccc(S(=O)(=O)N2CCCCC2)c1)N1CCc2ccccc21 the results were FUS suppressor 2.8µM*, Abeta rescue inactive, TDP-43 yeast inh -7% and aSyn yeast inh 4%.
`COc1ccc(-c2noc(CN(C(=O)C(C)Oc3ccc(C)cc3)C(C)C)n2)cc1` (stereo not given) gave FUS suppressor inactive, Abeta rescue inactive and TDP-43 yeast inh 35µM*.
For Cc1cc(C)c2sc(NC(=O)C3=COCCO3)nc2c1 the results were FUS suppressor inconclusive, Abeta rescue inactive, TDP-43 yeast inh 18µM* and aSyn yeast inh -2%.
`COC(=O)c1cn(-c2ccc3c(c2)[C@]2(CC(=O)N(C)C2c2ccccc2)C(=O)N3CC(C)C)nn1` (stereo not given in full) gave FUS suppressor inactive.
`COc1ccc([C@H]2CC(=O)C=C(c3cccc(C(C)C)c3)C2)cc1OC` gave FUS suppressor inactive, Abeta rescue inactive, TDP-43 yeast inh 20µM* and aSyn yeast inh -5%.
For COc1ccc(C2=CC(=O)OC3(CCCC3)O2)cc1 the results were FUS suppressor inactive, Abeta rescue inactive, TDP-43 yeast inh 16µM* and aSyn yeast inh 0%.
For C[C@@H]1CC=C[C@@H]2[C@H]1C(=O)N(Cc1ccccc1)[C@H]2c1ccccc1Br the results were FUS suppressor inactive, Abeta rescue inactive, TDP-43 yeast inh 11µM* and aSyn yeast inh -12%.
O=C(Nc1ccc(NC(=O)c2cccs2)cc1)c1ccc2c(c1)OCCO2 was read as FUS suppressor inactive, Abeta rescue inactive, TDP-43 yeast inh -1% and aSyn yeast inh inconclusive.
`CN(C)c1ccc(C(=O)c2ccccc2)cc1` gave FUS suppressor inactive, Abeta rescue inactive, TDP-43 yeast inh 13µM* and aSyn yeast inh -10%.
For NS(=O)(=O)c1ccc(NC(=O)c2cnn3c2NC(=C2CC2)C=C3C(F)F)cc1 the results were aSyn yeast inh 2%.
COc1cc(C(O)c2nc(-c3ccccc3C)cs2)ccc1F (stereo not given) was read as FUS suppressor inactive, Abeta rescue inactive, TDP-43 yeast inh inconclusive and aSyn yeast inh 16%.
Screening Cc1ccc(CN2CCCCC(NC(=O)Nc3ccccc3)C2=O)cc1 (stereo not given) returned FUS suppressor inactive.
For C=CCN=c1scc(-c2ccc3c(c2)NC(=O)CO3)n1/N=C(\C)c1ccccn1 the results were FUS suppressor inactive, Abeta rescue inactive, TDP-43 yeast inh 13µM* and aSyn yeast inh -26%.
For COc1ccc(Cl)cc1NC(=O)CCc1ccccc1 the results were FUS suppressor inactive, Abeta rescue inactive, TDP-43 yeast inh 8.9µM* and aSyn yeast inh 1%.
For ICC[n+]1csc2ccccc21 the results were aSyn yeast inh -1%.
Screening Cc1cccc(C)c1NC(=O)CN(C)S(=O)(=O)c1ccc2[nH]c3c(c2c1)CCCC3 returned FUS suppressor inactive, Abeta rescue inactive and TDP-43 yeast inh -6%.
O=C(CSc1nc2scc(-c3ccco3)c2c(=O)n1-c1ccccc1)N1CCOCC1 was read as FUS suppressor inactive, Abeta rescue inactive, TDP-43 yeast inh -8% and aSyn yeast inh 0%.
CN(c1ncnc(N)c1[N+](=O)[O-])C1CCCCC1 was read as FUS suppressor inactive, Abeta rescue inactive, TDP-43 yeast inh 13µM* and aSyn yeast inh 5%.
`CCOC(=O)CSc1nnc(CNc2ccc(Cl)cc2)n1Cc1ccccc1` gave FUS suppressor inactive, Abeta rescue inactive, TDP-43 yeast inh 14µM* and aSyn yeast inh inconclusive.
Screening C=CCN(C(=O)[C@@H](C1CC1)[C@@H](O)c1ccc(Cl)cc1)c1ccccc1 returned FUS suppressor inactive.
CC(O)(c1cccc(F)c1)c1nc(-c2cccc(C(F)(F)F)c2)cs1 (stereo not given) was read as FUS suppressor inactive, Abeta rescue inactive, TDP-43 yeast inh -94% and aSyn yeast inh -44%.
